Some test systems named below: NCI-H23 lung; NCI-H322M lung; HOP-62 NSCLC; NCI-H460 lung; HOP-92 NSCLC; NCI-H522 lung; A549/ATCC NSCLC; 786-0 renal; DU-145 prostate; K-562 leukemia; MALME-3M melanoma; MDA-MB-231 breast; RXF 393 renal; SF-268 CNS; SF-295 CNS; SF-539 CNS; UACC-257 melanoma; M14 melanoma; HCT-15 colon; COLO 205 colon.
Common to all, as to experiment: NCI-60 one-dose screen, 48 h (100 = growth as untreated, 0 = no growth, -100 = all killed)
Holding throughout (details): 10 µM unless noted

This is part of a sample that, as a whole, favours compounds with a hit. Of some 83,000 tested, about 20% had one in any assay.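 Method: cells in 96-well plates; compound added at one concentration; 48 h incubation; percent growth measured; values under 10 scored active.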 Values without a mark were called inactive. Calls of active or inactive are those of the source.

Take `NCCCNc1nc2ccccc2c2c(=O)c3cc(F)ccc3sc12`: the growth in the assay with NCI-H23 lung was 70%; with NCI-H322M lung, 41.9%; with HOP-62 NSCLC, 32.8%; with NCI-H460 lung, -74.7% (active); with HOP-92 NSCLC it was 8.11% (active); with NCI-H522 lung it was -42.7% (active). The growth was -29.3% (active) in the assay on A549/ATCC NSCLC; 1.83% (active) in the assay on 786-0 renal; -22.8% (active) with DU-145 prostate; -50.4% (active) with K-562 leukemia; 76.7% in the assay with MALME-3M melanoma; -53.1% (active) in the assay on MDA-MB-231 breast. Besides, the growth was 41.9% in the assay on RXF 393 renal; 34.3% with SF-268 CNS; 85.9% in the assay on SF-295 CNS; 55.2% in the assay on SF-539 CNS; 68.1% with UACC-257 melanoma; -55.5% (active) with M14 melanoma. The growth in the assay with HCT-15 colon was -49.3% (active).
For `COc1cc(C(=O)O/N=C(\N)Cc2cccc3ccccc23)cc(OC)c1OC`, the growth with NCI-H23 lung is 80.7%; in the assay with NCI-H322M lung, 18.1%; in the assay on NCI-H460 lung, -47.9% (active); in the assay on HOP-92 NSCLC, -7.36% (active); in the assay with NCI-H522 lung it was -10.9% (active); in the assay on A549/ATCC NSCLC, 12.2%. The growth in the assay with 786-0 renal is 45.9%; with COLO 205 colon, -92.6% (active); in the assay with DU-145 prostate, 47.5%; in the assay on K-562 leukemia, -43.2% (active); with MALME-3M melanoma, -85.9% (active); in the assay with MDA-MB-231 breast it was -46.6% (active). Moreover, the growth in the assay on RXF 393 renal was 7.59% (active); with SF-268 CNS, 17.6%; in the assay on SF-295 CNS it was -84.6% (active); with SF-539 CNS it was -88.7% (active); with UACC-257 melanoma it was -89.3% (active); in the assay with M14 melanoma, -72.7% (active).
As for `COc1cc(/C(C#N)=C/c2nc3c(N4CCOCC4)nc(Cl)nc3n2C)cc(OC)c1OC`, the growth in the assay on NCI-H23 lung is 18.2%; in the assay on NCI-H322M lung, 28.8%; with HOP-62 NSCLC, 25.1%; in the assay with NCI-H460 lung it was -3.75% (active); in the assay on HOP-92 NSCLC, -4.18% (active); in the assay with NCI-H522 lung, 15.7%. The growth was 19.5% in the assay with A549/ATCC NSCLC; 6.45% (active) with 786-0 renal; 4.54% (active) in the assay with DU-145 prostate; 4.64% (active) with K-562 leukemia; 34.8% in the assay with MALME-3M melanoma; 9.11% (active) with MDA-MB-231 breast. In addition, the growth is 25.7% in the assay on RXF 393 renal; 17.2% with SF-268 CNS; -15% (active) in the assay on SF-295 CNS; -23.7% (active) in the assay with SF-539 CNS; 66.2% in the assay on UACC-257 melanoma; 10.8% in the assay on M14 melanoma. Moreover, in the assay with HCT-15 colon, the growth was 8.94% (active).
Turning to `Cc1ccc2c(n1)C(=O)C(Oc1ccc(Br)cc1)=CC2=O`, the growth is 94.5% with NCI-H23 lung; 99.6% in the assay with NCI-H322M lung; 116% in the assay with HOP-62 NSCLC; 99.1% in the assay with NCI-H460 lung; 108% in the assay on HOP-92 NSCLC; -27% (active) with NCI-H522 lung. Moreover, the growth in the assay with A549/ATCC NSCLC was 100%; in the assay on 786-0 renal, 104%; in the assay on DU-145 prostate it was 110%; in the assay on K-562 leukemia it was 77%; in the assay on MALME-3M melanoma, 115%; in the assay on MDA-MB-231 breast, 91.1%. Moreover, the growth in the assay on RXF 393 renal was 104%; in the assay with SF-268 CNS, 88.4%; in the assay with SF-295 CNS, 103%; in the assay on SF-539 CNS, 104%; with UACC-257 melanoma it was 106%; with M14 melanoma, 94.9%. Moreover, in the assay with HCT-15 colon, the growth is 84.7%.
As to `COC(=O)c1c2c(c(C)[n+]([O-])c1C)C(=O)C(NCc1ccc(Br)cc1)=CC2=O`, the growth is 11% in the assay on NCI-H23 lung; 28.7% in the assay with NCI-H322M lung; 31.4% in the assay with HOP-62 NSCLC; 3.51% (active) in the assay on NCI-H460 lung; 78.1% with HOP-92 NSCLC; 42.8% with NCI-H522 lung. Moreover, the growth was 18.2% in the assay with A549/ATCC NSCLC; 48.8% with 786-0 renal; 53.3% with DU-145 prostate; 32% in the assay on K-562 leukemia; -70.1% (active) with MALME-3M melanoma; 4.21% (active) with MDA-MB-231 breast. Moreover, the growth was 41.4% in the assay with RXF 393 renal; 16.2% in the assay on SF-268 CNS; 19.3% in the assay with SF-295 CNS; 8.36% (active) in the assay on SF-539 CNS; -52.3% (active) with UACC-257 melanoma; 4.19% (active) with M14 melanoma. The growth in the assay on HCT-15 colon is 7.94% (active).
For `O=C1CCC(N2C(=O)c3cccc(NCCCCCCOc4ccc(Nc5nccc(Nc6ccccc6)n5)cc4)c3C2=O)C(=O)N1` (stereo unspecified), the growth is 62.6% in the assay on NCI-H23 lung; 91.6% with NCI-H322M lung; 84.2% in the assay with HOP-62 NSCLC; 83.6% in the assay on NCI-H460 lung; 84.1% in the assay on HOP-92 NSCLC; 76.6% with NCI-H522 lung. Also, the growth in the assay on A549/ATCC NSCLC was 81.6%; in the assay with 786-0 renal it was 91.9%; with DU-145 prostate, 97.8%; with K-562 leukemia it was 46.8%; with MALME-3M melanoma, 76.7%; in the assay with MDA-MB-231 breast, 86.6%. Also, the growth was 94.7% in the assay with RXF 393 renal; 88.7% with SF-268 CNS; 73.3% in the assay on SF-295 CNS; 89.1% with SF-539 CNS; 73.1% in the assay on UACC-257 melanoma; 88.1% in the assay with M14 melanoma. The growth in the assay with HCT-15 colon was 86.7%.
On to `O=C(/C=C/c1ccc(Cl)cc1)c1ccc(Nc2nc(NCCO)nc(Nc3ccc(Cl)cc3)n2)cc1`, for which the growth in the assay on NCI-H23 lung was 87.6%; in the assay with NCI-H322M lung, 86.7%; with HOP-62 NSCLC it was 80.3%; in the assay on NCI-H460 lung it was 54.3%; in the assay on HOP-92 NSCLC, 63.1%; in the assay with NCI-H522 lung it was 77.8%. In addition, the growth was 51.2% with A549/ATCC NSCLC; 26.9% in the assay on 786-0 renal; 67.7% in the assay with DU-145 prostate; 37.6% with K-562 leukemia; 90.3% in the assay with MALME-3M melanoma; 62.4% in the assay with MDA-MB-231 breast. In addition, the growth in the assay on RXF 393 renal was 54.3%; in the assay on SF-268 CNS, 60.2%; in the assay on SF-295 CNS, 87.2%; with SF-539 CNS it was 64.8%; in the assay with UACC-257 melanoma, 95.8%; in the assay with M14 melanoma, 64.1%. In addition, in the assay on HCT-15 colon, the growth is 25.9%.
Turning to `Cc1cccc2c(=O)c3c(sc12)c(NCCN)nc1ccccc13`, the growth in the assay with NCI-H23 lung was -13.2% (active); in the assay on NCI-H322M lung, -38.3% (active); with HOP-62 NSCLC, -64.6% (active); with NCI-H460 lung, -75.3% (active); in the assay on HOP-92 NSCLC, 27.7%; with NCI-H522 lung it was -56.3% (active). Further, the growth in the assay on A549/ATCC NSCLC was -75.2% (active); in the assay on 786-0 renal, -37.4% (active); in the assay on DU-145 prostate it was -87.9% (active); in the assay on K-562 leukemia it was -45.2% (active); with MALME-3M melanoma it was -74.2% (active); in the assay with MDA-MB-231 breast it was -75.6% (active). The growth is 34.1% with RXF 393 renal; 6.22% (active) in the assay with SF-268 CNS; -75.3% (active) with SF-295 CNS; -85.7% (active) with SF-539 CNS; -17.6% (active) in the assay on UACC-257 melanoma; -75.7% (active) in the assay on M14 melanoma. Further, the growth in the assay with HCT-15 colon was -79.9% (active).

The record behind these values is PubChem BioAssay (NCI).
